Laboratory results reported in PubChem BioAssay.
Calls of active or inactive are those of the source.

Legend:
[1] = compounds binding Alexa647 anti-His antibody – biochemical, small-molecule microarray, 635 nm fluorescence, artefact control for SMM control protein annotation, primary screen (AID 1128); conditions: higher = more signal;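 also: score merges feature fluorescence with signal-to-noise for each printed compound spot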
[2] = test system: Human papillomavirus type 1a E7 protein (residues 1-88); assay: HPV1a E7 small-molecule binders, primary screen, biochemical, small-molecule microarray, residues 1-88, 635 nm (AID 1129); conditions: small-molecule microarray binding, fluorescence 635 nm; higher = more signal
[3] = molecular target: Focal adhesion kinase 1 (Homo sapiens) (UniProt Q05397); assay: PTK2 protein binding on printed compound slides – biochemical, small-molecule microarray, 635/667 nm fluorescence, BSA, DTT, primary screen (AID 1130); conditions: 635 nm fluorescence, higher = more signal;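 also: composite of spot emission at 667 nm and signal to noise over triplicate slides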
Focal adhesion kinase 1 (Homo sapiens), sequence (Q05397 whole entry, looked up): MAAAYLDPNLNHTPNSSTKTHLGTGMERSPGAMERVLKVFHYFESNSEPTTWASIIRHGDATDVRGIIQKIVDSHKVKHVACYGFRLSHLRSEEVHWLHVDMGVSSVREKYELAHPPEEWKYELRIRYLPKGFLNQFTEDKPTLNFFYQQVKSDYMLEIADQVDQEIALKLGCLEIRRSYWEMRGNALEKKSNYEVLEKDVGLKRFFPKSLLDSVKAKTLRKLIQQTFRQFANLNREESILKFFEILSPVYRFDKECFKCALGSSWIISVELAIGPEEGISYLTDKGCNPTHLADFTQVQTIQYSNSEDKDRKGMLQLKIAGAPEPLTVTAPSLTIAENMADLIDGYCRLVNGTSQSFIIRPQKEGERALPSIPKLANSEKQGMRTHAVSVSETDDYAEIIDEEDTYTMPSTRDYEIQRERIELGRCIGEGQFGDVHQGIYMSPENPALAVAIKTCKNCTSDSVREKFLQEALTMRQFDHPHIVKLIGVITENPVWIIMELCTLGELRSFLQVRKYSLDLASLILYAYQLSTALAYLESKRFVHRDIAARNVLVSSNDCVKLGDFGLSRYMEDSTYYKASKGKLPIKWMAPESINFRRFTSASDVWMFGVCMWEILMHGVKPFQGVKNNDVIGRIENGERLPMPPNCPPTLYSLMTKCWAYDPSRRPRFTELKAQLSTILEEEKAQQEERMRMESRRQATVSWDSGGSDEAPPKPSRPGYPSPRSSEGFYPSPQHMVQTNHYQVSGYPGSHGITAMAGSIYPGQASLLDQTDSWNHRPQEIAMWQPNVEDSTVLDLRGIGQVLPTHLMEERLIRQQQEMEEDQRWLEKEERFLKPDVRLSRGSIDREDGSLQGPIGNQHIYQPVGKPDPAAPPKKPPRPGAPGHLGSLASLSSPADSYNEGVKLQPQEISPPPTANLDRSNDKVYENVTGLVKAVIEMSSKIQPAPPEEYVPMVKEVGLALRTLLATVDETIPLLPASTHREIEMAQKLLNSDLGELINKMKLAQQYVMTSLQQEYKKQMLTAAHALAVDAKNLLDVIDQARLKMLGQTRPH

[4] = test system: Fibrinogen (Alexa647-labelled); assay: Alexa647-fibrinogen binding to printed small molecules – biochemical, small-molecule microarray, 635/667 nm fluorescence, artefact control for SMM control-protein annotation, profiling panel (AID 1131); conditions: fibrinogen-A647 binding fluorescence, higher = more signal;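 also: z-score merges 667 nm fluorescence with per-spot signal-to-noise over triplicate slides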
[5] = molecular target: Follistatin (Homo sapiens) (UniProt P19883); assay: FST protein binding to printed compounds – biochemical, small-molecule microarray, 635/667 nm fluorescence, primary screen (AID 1132); conditions: 635 nm fluorescence, higher = more signal
Follistatin (Homo sapiens), sequence (P19883 whole entry, looked up): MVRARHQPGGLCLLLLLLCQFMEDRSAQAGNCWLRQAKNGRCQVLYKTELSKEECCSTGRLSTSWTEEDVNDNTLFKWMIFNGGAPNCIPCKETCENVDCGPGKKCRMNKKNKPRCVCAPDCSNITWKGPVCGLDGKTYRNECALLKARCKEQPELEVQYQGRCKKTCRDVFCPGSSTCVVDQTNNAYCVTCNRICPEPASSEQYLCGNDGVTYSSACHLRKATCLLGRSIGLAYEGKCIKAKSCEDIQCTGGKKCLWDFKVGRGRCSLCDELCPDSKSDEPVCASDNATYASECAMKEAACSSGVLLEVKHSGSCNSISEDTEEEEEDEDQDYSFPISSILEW

[6] = molecular target: Fibroblast growth factor 2 (Homo sapiens) (UniProt P09038); assay: basic fibroblast growth factor binding to printed compounds – biochemical, small-molecule microarray, 635/667 nm fluorescence, primary screen (AID 1133); conditions: FGF2, fluorescence 635/667, higher = more signal
Fibroblast growth factor 2 (Homo sapiens), sequence (P09038 whole entry, looked up): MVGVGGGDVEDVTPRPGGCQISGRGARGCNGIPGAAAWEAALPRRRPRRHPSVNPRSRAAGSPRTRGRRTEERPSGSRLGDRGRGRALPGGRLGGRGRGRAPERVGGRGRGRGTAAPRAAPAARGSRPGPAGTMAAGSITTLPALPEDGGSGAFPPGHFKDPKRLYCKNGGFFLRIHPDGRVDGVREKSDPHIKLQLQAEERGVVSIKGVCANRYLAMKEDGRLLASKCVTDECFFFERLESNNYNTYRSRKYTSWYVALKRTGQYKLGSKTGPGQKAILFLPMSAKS

[7] = JC-1 mitochondrial potential readout, lung cancer cells – cell-based, A549, JC-1 fluorescence, basal, 24 h, 100 nL, profiling panel (AID 1138); conditions: higher = more signal;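 also: A549 lung adenocarcinoma cells under basal conditions with no added stimulus; test concentration not given here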
Lefty1 = Lefty1 protein binding to printed compounds – biochemical, small-molecule microarray, 635/667 nm fluorescence, primary screen (AID 1139); conditions: fluorescence 635/667, higher = more signal
[8] = test system: wheat germ agglutinin (Triticum aestivum), Alexa647-labelled; assay: Alexa647-WGA lectin binding to printed small molecules – biochemical, small-molecule microarray, 635/667 nm fluorescence, artefact control for SMM control-protein annotation, profiling panel (AID 1140); conditions: WGA-A647 binding, 635 nm fluorescence, higher = more signal;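 also: score merges 667 nm feature emission with signal to noise over triplicate slides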
[9] = molecular target: Luciferin 4-monooxygenase (Photinus pyralis) (UniProt P08659); assay: inhibition of purified Photinus pyralis luciferase – biochemical, luminescence, purified enzyme, 2006 set, primary screen (AID 1141); conditions: purified firefly luciferase, SteadyGlo luminescence, 30 min; higher = more signal, called active from +8 up or from −8 down;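 also: cell-free assay with purified firefly luciferase at 100 ng per well in PBS; test concentration not given here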
Luciferin 4-monooxygenase (Photinus pyralis), sequence (P08659 whole entry, looked up): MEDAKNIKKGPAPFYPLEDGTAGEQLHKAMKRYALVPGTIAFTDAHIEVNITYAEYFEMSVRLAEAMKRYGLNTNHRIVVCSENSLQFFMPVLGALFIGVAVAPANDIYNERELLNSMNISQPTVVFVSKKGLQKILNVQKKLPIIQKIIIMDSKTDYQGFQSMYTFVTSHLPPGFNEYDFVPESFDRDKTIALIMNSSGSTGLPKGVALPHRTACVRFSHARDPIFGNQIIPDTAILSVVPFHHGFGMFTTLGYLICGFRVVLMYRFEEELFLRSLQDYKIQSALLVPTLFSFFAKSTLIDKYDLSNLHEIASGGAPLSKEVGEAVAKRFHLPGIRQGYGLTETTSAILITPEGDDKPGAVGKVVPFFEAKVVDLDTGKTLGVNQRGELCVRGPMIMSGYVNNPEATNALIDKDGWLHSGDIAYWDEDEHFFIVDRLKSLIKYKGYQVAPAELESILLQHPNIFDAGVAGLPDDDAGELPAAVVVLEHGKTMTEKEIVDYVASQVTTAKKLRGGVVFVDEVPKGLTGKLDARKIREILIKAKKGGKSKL

Row | SMILES | composite z-score [1] | composite z-score [2] | composite z-score [3] | composite z-score [4] | composite z-score [5] | composite z-score [6] | z-score [7] | composite z-score (Lefty1) | composite z-score [8] | z-score [9]
1 | NC(=O)[C@@]1(CCS(=O)(=O)c2ccccc2)COC(c2ccc(OCCCO)cc2)=N1 | 0.329 | -0.201 | -0.0683 | 0.294 | 0.112 | -0.0653 | -0.492 | -0.643 | 1.05 | -0.188 (inactive)
2 | COCCOC(=O)N1C(=O)[C@@]2(c3cc(C#Cc4ccc(OC)cc4)ccc31)[C@H](C(=O)Nc1nc3ccccc3s1)[C@H]1C(=O)O[C@H](c3ccccc3)[C@H](c3ccccc3)N1[C@@H]2c1ccccc1OCCO | 0.484 | 1.05 | 0.0699 | 0.922 | 1.32 | 1.04 | -1.75 | 0.973 | 0.883 | -1.76 (inactive)
3 | CC(C)C[C@H]1NC(=O)[C@@]23C(=O)N[C@@H](Cc4ccccc4)C2[C@H](C)[C@@]2(C)O[C@H]2C3/C=C/C/C=C\CNC(=O)[C@@H]2CCCN2C1=O (stereo not given in full) | -0.17 | -0.0447 | -0.171 | 0.789 | 0.614 | 0.829 | -0.0387 | 0.661 | 0.032 | -0.575 (inactive)
4 | C[C@]1(C(=O)NCC(F)(F)F)c2ccccc2C(=O)N(Cc2ccc(OC(F)(F)F)cc2)[C@H]1c1ccc(CO)cc1 | 0.781 | 0.269 | 0.273 | 0.0709 | 1.13 | 0.358 | -0.274 | 0.369 | 0.314 | -0.219 (inactive)
5 | COCCOC(=O)N1C(=O)[C@@]2(c3cc(C#CC4(O)CCCCCC4)ccc31)[C@H](c1ccc(OCCO)cc1)N1[C@H](c3ccccc3)[C@H](c3ccccc3)OC(=O)[C@H]1[C@@H]2C(N)=O | 1.43 | 1.15 | 0.528 | 0.892 | 1.38 | 1.55 | -1.27 | 1.38 | 0.613 | -0.608 (inactive)
6 | CCCC[C@H]1OB(O)C[C@H]2C1=C(C)C[C@H]1C(=O)C=CC(=O)[C@H]12 | 0.306 | 0.615 | -0.244 | 0.483 | 0.828 | 0.642 | -0.353 | 1.16 | -0.0126 | -2.94 (inactive)
7 | COC(=O)[C@@]1(Cc2ccc(F)cc2)[C@H]2c3cc(C(=O)N(C)C)n(CCN4CCOCC4)c3C[C@H]2CN1C(=O)c1ccccc1 | 1.65 | 1.19 | 1.14 | 0.32 | -0.0389 | -0.708 | 0.147 | -0.0199 | 0.331 | 2.64 (inactive)
8 | COCCOC(=O)N1C(=O)[C@@]2(c3cc(C#Cc4ccc(OC)cc4)ccc31)[C@H](C(=O)N1CCCCCCC1)[C@H]1C(=O)O[C@H](c3ccccc3)[C@H](c3ccccc3)N1[C@@H]2c1ccccc1OCCO | 0.32 | 1.21 | 0.628 | 0.495 | 1.49 | 1.54 | -0.864 | 1.62 | 0.614 | 0.197 (inactive)
